# Most compounds without a hit are left out; they make up all but 2.4% or so of the library.
# MCL1 BIM primary: disrupts human MCL1 binding to BIM-BH3 peptide. Q07820. GST-MCL1 / FITC-Bim-BH3 fluorescence polarization. inhibition, % at 10.9 µM. 320,000 compounds, 0.68% hits;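 active = inhibition above the mean inhibition of all tested compounds plus 3 SD, set per campaign, cut at about 40% in these data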;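 note: 0% = DMSO wells and 100% = unlabeled Bim-BH3 peptide control; higher means more loss of mP so more displacement of Bim peptide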
# Target sequence (Q07820 whole entry, looked up): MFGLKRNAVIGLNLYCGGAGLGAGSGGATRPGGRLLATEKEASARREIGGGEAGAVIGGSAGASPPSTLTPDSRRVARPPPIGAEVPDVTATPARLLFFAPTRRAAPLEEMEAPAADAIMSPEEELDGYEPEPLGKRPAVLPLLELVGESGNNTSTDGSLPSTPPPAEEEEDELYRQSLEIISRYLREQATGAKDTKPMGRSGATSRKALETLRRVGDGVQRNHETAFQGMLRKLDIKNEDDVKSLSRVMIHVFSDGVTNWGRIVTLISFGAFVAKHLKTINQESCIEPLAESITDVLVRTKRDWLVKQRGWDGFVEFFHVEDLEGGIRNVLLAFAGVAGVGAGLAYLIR
# Mcl1-Noxa inh: disrupts binding of human Mcl-1 to Noxa peptide. AID 1022. TR-FRET Mcl-1/Noxa peptide binding, 2 h. Q07820. inhibition, % at 21.7 µM. 220,000 compounds, 1.5% hits;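 active = compounds that cut the protein-peptide binding signal by more than 50% relative to plate controls in a single-dose test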;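 note: His-tagged Mcl-1 with rhodamine Noxa BH3 peptide and terbium anti-His antibody; 0% = Mcl-1 plus Noxa peptide wells and 100% = peptide-only wells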
# Mcl1-Bid inh: Mcl-1/Bid interaction inhibition; 220,000 compounds, 0.97% hits; inhibition, % at 21.7 µM; TR-FRET Mcl-1/Bid-Dy647 peptide binding, 1536-well;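 active = compounds that cut the binding signal by more than half at the single screening dose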;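 note: His-tagged Mcl-1 with europium anti-His antibody binding Bid BH3 peptide; 0% = Mcl-1 plus peptide wells and 100% = peptide-only wells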
# zVAD death inh: L929 zVAD cell death inhibition. L929 zVAD necroptosis rescue, ATP luminescence, 24 h; with zVAD 60 µM. viability rescue, % at 10 µM. 220,000 compounds, 0.38% hits. AID 1377;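 active = activation, scaled between plate controls, above about 75%, limit read from the data; inactive = activation under that limit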;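 note: 0% = zVAD with DMSO and 100% = DMSO alone without zVAD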
# TNF death inh: TNF-alpha cell death inhibition in Jurkat FADD-/- cells; Jurkat FADD-/- TNF necroptosis rescue, ATP luminescence, 24 h; 0 = TNF only, 100 = no-TNF cells; 220,000 compounds, 0.068% hits; activation (protection from cell death), % at 10 µM; AID 463075;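 active = activation, meaning protection from cell death, of at least 50% relative to plate controls; inactive = activation below 50%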;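 note: necroptosis triggered by 40 ng/mL TNF-alpha added together with compound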
# Bim-Mcl-1: disrupts Bim peptide binding to human Mcl-1; Q07820; Bead-based flow cytometry, Bim peptide-Mcl-1 binding; inhibition, % at 10 µM; 190,000 compounds, 0.1% hits; in the data active = inhibition above about 40%;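 note: 0% = no compound tracer wells and 100% = peptide blocker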
# BCLXL inh confirm: Bcl-xL (human) inhibition, MCL1 counter-screen confirmation; shares compounds with MCL1 BIM primary; GST-Bcl-xL / FITC-Bim BH3 peptide FP binding; inhibition, % at 10.9 µM; 1,700 compounds, 54% hits;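 active = inhibition above a cutoff equal to the mean inhibition of all tested compounds plus 3 SD, cut at about 30% in these data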;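 note: 0% = DMSO wells and 100% = unlabeled Bim BH3 control peptide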
# Target sequence (Q07817 whole entry, looked up): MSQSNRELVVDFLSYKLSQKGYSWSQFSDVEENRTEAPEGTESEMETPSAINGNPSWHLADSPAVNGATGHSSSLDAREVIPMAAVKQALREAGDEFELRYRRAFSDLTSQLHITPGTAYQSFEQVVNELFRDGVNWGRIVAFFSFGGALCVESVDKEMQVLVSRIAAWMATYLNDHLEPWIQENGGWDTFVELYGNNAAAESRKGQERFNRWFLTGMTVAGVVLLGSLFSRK
# MCL1 BIM confirm: MCL1-BIM-BH3 interaction inhibition, confirmation; shares compounds with MCL1 BIM primary; GST-MCL1 / FITC-Bim-BH3 fluorescence polarization; inhibition, % at 10.9 µM; 1,700 compounds, 61% hits;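 active = inhibition above the average of all tested compounds plus 3 SD, cut at about 40% in these data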;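 note: 0% = DMSO wells and 100% = unlabeled Bim-BH3 control peptide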
# Numbers without * were called inactive; . = no result given; + = active, no number.
SMILES,MCL1 BIM primary,Mcl1-Noxa inh,Mcl1-Bid inh,zVAD death inh,TNF death inh,Bim-Mcl-1,BCLXL inh confirm,MCL1 BIM confirm
COc1ccc(NC(=O)c2cc(S(=O)(=O)N3CCCC3)c[nH]2)cc1,108*,.,.,.,.,.,13,10
Nc1ccc(N2CCCCCC2)cc1,42*,65*,-19,2,-10,7,38*,57*
Cc1cc(Cl)c2oc(C(=O)N(C)CC3CCOCC3)c(C)c2c1,3,.,.,.,.,.,.,.
CCC1(C(=O)OC)NC(c2ccccc2OC)C2C(=O)N(C)C(=O)C21 (stereo not given),58*,-14,-25,0,1,6,3,-3
C=CCSc1nsc(NC(=O)Nc2ccc(F)cc2)n1,-12,.,.,.,.,.,.,.
CCc1ccc2nc(N(CCCN(C)C)C(=O)c3ccc(S(=O)(=O)N4CCCC4)cc3)sc2c1,44*,.,.,.,.,.,10,10
Cc1cccc(N2C(=O)c3cccc4c(N)ccc(c34)C2=O)c1,+,.,.,.,.,.,198*,+
O=C1Nc2ccccc2C1=Nc1ccc(F)cc1,7,.,.,.,.,.,.,.
Cc1ccc(N2C(=O)c3cccc4c(N5CCN(C)CC5)ccc(c34)C2=O)c2cccnc12,+,-5,-3,0,-3,0,+,+
O=C1/C(=C\c2cc(Br)cc(Br)c2O)SC(=S)N1Cc1ccccc1,51*,.,.,.,.,.,24,49*
COCCN(C(=O)COC(=O)Cc1c[nH]c2ccccc12)c1c(N)n(Cc2ccccc2)c(=O)[nH]c1=O,-6,.,.,.,.,.,.,.
CC1(C)CNc2cc(N)ccc2S1,66*,20,-66,2,-1,1,32*,43*
COc1ccccc1N(C)S(=O)(=O)c1ccc(C(=O)N2CCCC(C(F)(F)F)C2)cc1 (stereo not given),-4,.,.,.,.,.,.,.
O=C1C2=C(SCCS2)C(=O)N1CCCO,92*,-3,-19,0,-3,0,74*,94*
Cc1ccccc1Cn1ccc(NC(=O)c2cc3ncc(Br)cn3n2)n1,13,20,-81,11,5,-1,.,.
Cc1cc(C)cc(C(=O)NCC(=O)NNC(=O)CSc2ccccc2F)c1,4,.,.,.,.,.,.,.
O=C(CSC1=Nc2ccccc2C2=NC(CC(=O)NC3CCCCC3)C(=O)N12)NCc1ccco1 (stereo not given),63*,10,-12,0,0,0,46*,56*
Cc1ccc(C(=O)Nc2ccc(N3CCOCC3)cc2)cc1,0,1,-34,4,1,-4,.,.
CC(=O)N1CCc2c(sc(NC(=O)c3ccc(S(=O)(=O)N(C)C)cc3)c2C#N)C1,41*,.,.,1,0,.,38*,39
COc1ccc(/C=N/Nc2nonc2N)cc1OC,2,0,-12,1,-3,-2,.,.
Cc1ccc(O)c(N=Cc2sc3ccccc3c2Cl)c1,8,16,-27,0,1,-8,.,.
Cc1ccc(S(=O)(=O)N2[C@@H](c3cccc(Cl)c3)C(C(=O)O)=CC[C@H]2c2ccc(C(C)C)cc2)cc1,3,.,.,.,.,.,.,.
O=C1COc2ccc(C(=O)COC(=O)/C=C/c3ccc(Br)o3)cc2N1,73*,.,.,.,.,.,4,51*
CS(=O)(=O)CCC(C(=O)Nc1ccc2c(c1)OCO2)N1Cc2ccccc2C1=O (stereo not given),7,.,.,.,.,.,.,.
N=c1c(C(=O)NCc2ccco2)cc2c(=O)n3ccccc3nc2n1C1CCCC1,63*,.,.,.,.,.,157*,194*
SMILES,MCL1 BIM primary,Mcl1-Noxa inh,Mcl1-Bid inh,zVAD death inh,TNF death inh,Bim-Mcl-1,BCLXL inh confirm,MCL1 BIM confirm
C/C(=N\NC(=O)c1cccc([N+](=O)[O-])c1)c1ccco1,4,-19,-26,1,0,.,.,.
Cc1ccc(F)cc1NC(=O)Nc1cc(C(C)(C)C)nn1C,-3,9,4,34,6,.,.,.
Cc1ccc(S(=O)(=O)N(C)/N=C/c2ccc(N(C)C)cc2)cc1,-5,.,.,.,.,.,.,.
O=C1N=C(N2C=CC(=C3C=CNC=C3)C=C2)/C(=C/N=NC(=O)c2ccccc2O)S1,115*,.,.,.,.,.,84*,114*
O=C(Oc1ccc2c(c1)O/C(=C\c1ccncc1)C2=O)c1cccs1,82*,37,36,0,1,.,34*,46*
Cc1oc2cc(O)ccc2c(=O)c1-c1ccccc1,9,6,-12,2,0,0,.,.
O=c1ccc2cc3c4c(c2o1)CCCN4CCC3,105*,10,-15,24,-2,5,155*,182*
Cc1ccc(OC(=O)CCNC(=O)c2ccccc2Cl)c(Br)c1,-7,.,.,.,.,.,.,.
Oc1ccc(CCNc2ncnc3ccc(Cl)cc23)cc1,-10,.,.,.,.,.,.,.
COc1ccc(CCNC(=O)C(=O)NCC2OCCN2C(=O)c2ccc(Cl)cc2)cc1 (stereo not given),2,.,.,.,.,.,.,.
CSc1nnc(N2C(=O)C(O)=C(C(=O)c3ccco3)C2c2ccccc2F)s1 (stereo not given),80*,.,.,.,.,.,25,25
CNC(=O)c1c(N)sc2c1CCCCC2,72*,21,4,5,-1,-4,44*,52*
CCCCc1ccc(NC(=O)Nc2cc(C)nn2C)cc1,68*,.,.,.,.,.,-1,5
CC(=O)Nc1ccc(Nc2c3c4c(cccc4n(C)c2=O)C(=O)c2ccccc2-3)cc1,+,23,3,0,-2,-2,181*,+
O=C(O)c1ccc2c(c1)C(=O)/C(=C\c1ccco1)C2=O,64*,66*,-49,-1,0,3,25,26
O=C(NC(Cc1ccccc1)C(=O)NCCc1ccccn1)c1ccccc1 (stereo not given),3,.,.,.,.,.,.,.
O=C(OCC(=O)N1CCCC1)c1ccccc1C(=O)c1ccccc1,5,.,.,.,.,.,.,.
CCCN(CCC)C(=O)c1ccc2c(c1)N(CC)C(=O)c1ccccc1S2(=O)=O,127*,.,.,.,.,.,8,5

# Screening results (PubChem BioAssay)
